Measured values reported in PubChem BioAssay.
Several values for one entry are separate records, joined by “and”; a condition that tells them apart may be missing. Identical values can stand only once. Activity calls are given as the source filed them.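 How the source made its calls, unless noted: active means inhibition at or above 50% relative to wild type and mutant plate controls; inactive means inhibition below 50%.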

What was measured:
[1] = inhibitors of TNFa-induced NFkB p65 translocation, primary screen, imaging, HUVEC, MLSMR starter and 10KST1 sets (AID 438;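 active means inhibition above 20% together with a positive visual image hit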;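 further: compound added about 3h40 before a 20 min TNFalpha stimulation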;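 on inhibition: signal is the nuclear over cytoplasmic p65 intensity ratio per well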); details: HUVEC TNFa-induced p65 nuclear translocation; cell count: measured here: nuclei count (cytotoxicity indicator), at 2.08 µM; inhibition: at 2 µM, stronger effect = higher value, 0% TNFa-plus-vehicle, 100% no-TNFa wells
[2] = inhibitors of mutant huntingtin aggregation, primary screen, imaging, exon1htt(103Q)mCFP cells, high-content imaging (AID 483;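 active means visual image review flags a hit and inhibition of aggregation exceeds 20%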;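 further: compound exposure lasted 3 days before fixation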;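 on nuclei count: percent of the per-plate median nuclei count of sample wells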); details: exon1htt(103Q)mCFP cell line, aggregate imaging, at 2 µM; inhibition of aggregation: stronger effect = higher value; nuclei count: measured here: cell count, toxicity
[3] = DUSP6 inhibitors restoring Erk phosphorylation by chemical complementation, primary imaging in DUSP6-transfected HeLa (AID 609;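 active means compounds giving at least 50% inhibition in the cell-based MKP-3 phosphatase rescue imaging test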;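 on inhibition: phospho-Erk level distribution per well compared with pooled transfected vehicle control wells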); details: HeLa MKP-3 transfected, phospho-Erk imaging KS statistic, at 10 µM, cells stimulated with TPA for 15 min
[4] = target: Dual specificity protein phosphatase 6 (Homo sapiens) (UniProt Q16828); test: as above; details: HeLa MKP-3 transfected, phospho-Erk imaging KS statistic; at 10 µM; stronger effect = higher value; cells stimulated with TPA for 15 min
Chain of Dual specificity protein phosphatase 6 (Homo sapiens) (Q16828 whole entry, looked up): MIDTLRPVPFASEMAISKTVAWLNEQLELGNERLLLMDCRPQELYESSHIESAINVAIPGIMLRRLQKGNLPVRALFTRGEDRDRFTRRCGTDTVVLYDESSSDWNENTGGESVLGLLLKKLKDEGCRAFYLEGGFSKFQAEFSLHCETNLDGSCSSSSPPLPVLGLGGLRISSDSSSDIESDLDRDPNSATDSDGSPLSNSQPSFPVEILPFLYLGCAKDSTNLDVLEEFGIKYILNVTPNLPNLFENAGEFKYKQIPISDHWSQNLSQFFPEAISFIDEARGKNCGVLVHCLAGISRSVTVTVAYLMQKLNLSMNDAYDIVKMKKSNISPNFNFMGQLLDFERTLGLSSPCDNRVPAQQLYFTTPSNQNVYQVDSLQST

[5] = target: Voltage-gated potassium channel subunit beta-2 (Rattus norvegicus) (UniProt P62483); test: KvBeta enzyme negative modulators, primary screen, biochemical, NADPH fluorescence (AID 622;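 active means fluorescence slope higher than the sample average by over 3 SD, cut at about -0.22 in these data, passing the limit was not always enough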;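 further: slope of raw intensity against log time taken from 70 to 1610 s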); details: recombinant KvBeta, 4-cyanobenzaldehyde reduction, at 10 µM, stronger effect = higher value
Chain of Voltage-gated potassium channel subunit beta-2 (Rattus norvegicus) (P62483 whole entry, looked up): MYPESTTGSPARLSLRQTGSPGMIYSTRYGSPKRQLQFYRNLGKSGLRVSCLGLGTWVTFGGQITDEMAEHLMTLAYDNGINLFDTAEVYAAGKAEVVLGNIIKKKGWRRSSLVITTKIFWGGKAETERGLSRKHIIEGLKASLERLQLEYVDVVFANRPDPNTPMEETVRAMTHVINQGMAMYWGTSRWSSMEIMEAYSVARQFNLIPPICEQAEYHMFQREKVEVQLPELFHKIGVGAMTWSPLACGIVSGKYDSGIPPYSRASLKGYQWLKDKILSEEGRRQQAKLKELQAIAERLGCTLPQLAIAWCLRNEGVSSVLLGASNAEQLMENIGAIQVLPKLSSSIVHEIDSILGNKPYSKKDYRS

[6] = target: Voltage-gated potassium channel subunit beta-2 (Rattus norvegicus) (UniProt P62483); test: KvBeta positive modulators, primary screen, biochemical, NADPH fluorescence (AID 623;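 active means NADPH fluorescence slope more negative than the mean of all samples by about 3 SD, 99.7% confidence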;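 further: fluorescence intensity change per second fitted from 20 to 320 s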); details: Recombinant KvBeta, NADPH fluorescence decrease slope, 10 min; at 10 µM; stronger effect = lower value
[7] = target: Alpha-2C adrenergic receptor (Homo sapiens) (UniProt P18825); test: modulators of alpha2C/GIRK thallium flux, primary screen, cell-based, HEK293 alpha2C/GIRK1/2 (AID 624;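 active means fluorescence slope after compound addition differing from the mean of all screened samples at 99.7% confidence, in either direction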;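 further: slope of fluorescence ratio to pre-addition baseline per second over 15 to 24 s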); details: thallium flux BTC fluorescence, at 10 µM, actives lie on both sides
Chain of Alpha-2C adrenergic receptor (Homo sapiens) (P18825 whole entry, looked up): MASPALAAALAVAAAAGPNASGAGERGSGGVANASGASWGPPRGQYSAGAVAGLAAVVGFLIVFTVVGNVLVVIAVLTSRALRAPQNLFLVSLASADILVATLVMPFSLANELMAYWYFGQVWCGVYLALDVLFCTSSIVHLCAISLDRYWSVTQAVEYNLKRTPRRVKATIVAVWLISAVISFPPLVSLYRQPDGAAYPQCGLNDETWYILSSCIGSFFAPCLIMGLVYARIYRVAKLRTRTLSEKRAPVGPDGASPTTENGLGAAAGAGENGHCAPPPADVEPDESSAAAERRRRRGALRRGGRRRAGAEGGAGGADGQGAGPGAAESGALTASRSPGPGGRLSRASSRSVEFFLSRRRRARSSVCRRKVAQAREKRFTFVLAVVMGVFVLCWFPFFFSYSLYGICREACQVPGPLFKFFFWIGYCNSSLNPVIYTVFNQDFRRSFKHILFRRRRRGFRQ

[8] = inhibitors of larval lipid processing in zebrafish, primary screen, whole organism, PED6 fluorescence, gall bladder and intestine (AID 686;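 active means a full or partial loss of lipid-probe fluorescence in the fish gall bladder, intestine or both, judged by eye; inactive means no fluorescence loss, or compound toxic to the fish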;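 further: larvae 5 to 7 days old with five fish per well; signal comes from phospholipase A2 cleavage of quenched PED6 carried via bile; overnight exposure to compound and PED6 before scoring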); details: Zebrafish larvae PED6 lipid processing, fluorescence scoring; screened at 20 µM (by protocol)
[9] = inhibitors of Chlamydomonas gravitaxis, primary screen, whole organism, Chlamydomonas reinhardtii, WT vs cilia-less mutant, absorbance, 96-well (AID 463189); details: OD600 absorbance, 2 days, at 10 µM, stronger effect = higher value;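 further: 0% = wild type cc124 cells in DMSO and 100% = ciliumless bld1 mutant cells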
[10] = inhibitors of Sendai virus-induced IRF3 signaling, primary screen, TLR/RLR signaling modifier project, cell-based, Sendai virus stimulus, luciferase, 10K MLSCN set (AID 602276;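 active means inhibition at or above 50% at 10 µM; inactive means inhibition below 50%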;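 further: firefly luciferase from ISG56 promoter only with Renilla not read in this screen; 0% = Sendai virus plus DMSO and 100% = medium plus DMSO without virus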); details: HEK293 RL24 IRF3 luciferase reporter, at 10 µM, stronger effect = higher value
[11] = inhibitors of poly I:C-induced TLR3 signaling, primary screen, cell-based, poly I:C stimulus, luciferase, 10K MLSCN set (AID 602277;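 active means inhibition of the reporter signal at or above 50%; inactive means inhibition below 50%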); details: HEK293-TLR3 RL24 IRF3 luciferase reporter, at 10 µM, stronger effect = higher value
[12] = inhibitors of E-selectin induction by TNFa, primary screen, imaging, HUVEC, immunofluorescence, MLSMR starter and 10KST1 sets (AID 487;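 active means visually confirmed hit in the image check and inhibition above 20%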;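 on inhibition: signal is fraction of cell area covered by stained E-selectin grains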;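 on nuclei count: 100% = median nuclei count of all wells on the same plate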); details: HUVEC TNFalpha-induced E-selectin immunofluorescence imaging, at 2 µM; inhibition: stronger effect = higher value; nuclei count: measured here: cell number, toxicity
[13] = measured here: cell density z-score
[14] = measured here: nuclear c-Myc green intensity z-score
[15] = measured here: nuclear pErk red intensity z-score, stronger effect = higher value

With `COc1cccc2c1C(=O)c1c(O)c3c(c(O)c1C2=O)C[C@@](O)(C(=O)CO)C[C@@H]3O[C@H]1C[C@H](N)[C@H](O)[C@H](C)O1` the cell count [1] was 564, the inhibition [1] was -15.3% (inactive) and the inhibition of aggregation [2] was 23.4% (inactive). It also gave a nuclei count [2] of 2.5%, a z-score [3, 13] of 0.975 and a z-score [3, 14] of 6.47. For the same compound, the z-score [3, 15] was 3.82, the inhibition [4] was 96.1% (active) and the fluorescence slope [5] was -0.456 (inactive). For the same compound, the NADPH fluorescence slope [6] was 2.3e-06 (inactive), the slope [7] was 0.00828 (inactive) and the outcome [8] was “inactive”. The inhibition [9] was 1.03% (inactive), the inhibition [10] was -38.5% (inactive) and the inhibition [11] was 101% (active).

In the case of `c1ccc2c(NCC3CCCO3)nc(-c3ccncc3)nc2c1` (stereo not given), the cell count [1] is reported as 296, the inhibition [1] is reported as 1.9% (inactive) and the inhibition [12] is reported as -260% (inactive). For the same compound, the nuclei count [12] was 134%, the z-score [3, 13] was 0.349 and the z-score [3, 14] was -0.718. The z-score [3, 15] was -1.13, the inhibition [4] was 1.48% (inactive) and the fluorescence slope [5] was -0.516 (inactive). For the same compound, the NADPH fluorescence slope [6] was -3.7e-05 (inactive), the slope [7] was 0.00585 (inactive) and the inhibition [9] was 141% (active).

With `CC1=CC(c2ccccc2)n2nc(N3C(=O)C4CC=CCC4C3=O)nc2N1` (stereo not given) the cell count [1] was 367, the inhibition [1] was -3.2% (inactive) and the inhibition [12] was -63.7% (inactive). It also gave a nuclei count [12] of 153%, a z-score [3, 13] of 0.978 and a z-score [3, 14] of -0.382. The z-score [3, 15] was -0.0463, the inhibition [4] was -5.26% (inactive) and the fluorescence slope [5] was -0.41 (inactive). The NADPH fluorescence slope [6] was -0.000143 (inactive), the slope [7] was 0.00753 (inactive) and the inhibition [9] was -3.33% (inactive).

With `CC[N+](C)(C)Cc1ccccc1Br` the cell count [1] was 649, the inhibition [1] was -4.5% (inactive) and the inhibition [12] was -101% (inactive). It also gave a nuclei count [12] of 123%, a z-score [3, 13] of -1.09 and a z-score [3, 14] of -0.375. For the same compound, the z-score [3, 15] was 0.336, the inhibition [4] was 11.3% (inactive) and the fluorescence slope [5] was -0.502 (inactive). For the same compound, the NADPH fluorescence slope [6] was 1.7e-05 (inactive), the slope [7] was 0.00416 (inactive) and the outcome [8] was “inactive”. For the same compound, the inhibition [9] was 3.29% (inactive) and 10.5% (inactive), the inhibition [10] was 19.3% (inactive) and the inhibition [11] was 30.2% (inactive).

For `COc1ccc(C(=O)Cn2c(Br)nc3c2c(=O)n(C)c(=O)n3C)cc1OC`, the cell count [1] was 296, the inhibition [1] was -12.5% (inactive) and the inhibition [12] was 28.7% (inactive). For the same compound, the nuclei count [12] was 116%, the z-score [3, 13] was -1.61 and the z-score [3, 14] was 0.384. For the same compound, the z-score [3, 15] was -0.0762, the inhibition [4] was -1.75% (inactive) and the fluorescence slope [5] was -0.471 (inactive). For the same compound, the NADPH fluorescence slope [6] was -1.3e-05 (inactive), the slope [7] was 0.00557 (inactive) and the inhibition [9] was -16.3% (inactive).

In the case of `COc1cccc(-c2nc(NC(C)(C)C)c3ccccc3n2)c1O`, the cell count [1] is reported as 394, the inhibition [1] is reported as 0% (inactive) and the inhibition [12] is reported as -39.6% (inactive). The nuclei count [12] was 141%, the z-score [3, 13] was 0.222 and the z-score [3, 14] was 0.227. The z-score [3, 15] was 0.927, the inhibition [4] was -1.75% (inactive) and the fluorescence slope [5] was -0.422 (inactive). For the same compound, the NADPH fluorescence slope [6] was -0.000132 (inactive), the slope [7] was 0.00293 (inactive) and the inhibition [9] was 34.2% (inactive).

For `COCCN(CCOC)C(=O)C12CCC(C)(C(=O)C1)C2(C)C` (stereo not given), the cell count [1] was 237, the inhibition [1] was -4.2% (inactive) and the inhibition [12] was 17.3% (inactive). It also gave a nuclei count [12] of 124%, a z-score [3, 13] of 0.486 and a z-score [3, 14] of 2.03. For the same compound, the z-score [3, 15] was 1.23, the inhibition [4] was 10.5% (inactive) and the fluorescence slope [5] was -0.458 (inactive). For the same compound, the NADPH fluorescence slope [6] was -5.9e-05 (inactive), the slope [7] was 0.00572 (inactive) and the inhibition [9] was -24.6% (inactive).
